40 molecules from PubChem BioAssay (NCI) can be followed below.

This is part of a sample that, as a whole, favours compounds with a hit. Of some 83,000 tested, about 20% had one in any assay.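 Plates (96-well) were seeded with cells, treated with compound at one concentration, and incubated for 48 hours before percent growth was determined.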 Activity calls are given as the source filed them.

The test has as its system MCF7 breast. Kind of test: NCI-60 one-dose screen, 48 h (100 = growth as untreated, 0 = no growth, -100 = all killed). The settings on record: 10 µM unless noted. On the procedure: Growth inhibition of the MCF7 human tumor cell line is measured as a screen for anti-cancer activity. Cells are grown in 96 well plates and exposed to the test compound for 48 hours. Compounds are tested at a single concentration, which is 10^-5 M for most compounds. The reported endpoint is percent growth (GI% or GIPRCNT), where numbers from 0 - 100% represent growth inhibition, and numbers from -100% - 0 represent cell death. For example, a value of 40 represents 60% growth inhibition. A value of 0 means no net growth occurred over the course of the experiment. A value of -40 indicates 40% of cells at the beginning of the experiment died by the end of the experiment. A value of -100 means all cells are dead at the end of the experiment.
NCI-60 Human Tumor Cell Lines Screen was performed using the standard one-dose NCI protocol, which is described in more detail at https://dtp.cancer.gov/discovery_development/nci-60/default.htm.
Compounds with GIPRCNT values below 10 were considered active. Activity score was based on GIPRCNT using the following formula: […]
Score is 0 for GIPRCNT values of 100 or above, 50 for GIPRCNT values of 0, and 100 for GIPRCNT values of -100.
Consider `O=C1CCCC=CC[C@H]2C=C(Cl)C(=O)C2=CC[C@H](CCCCC(F)(F)F)OC(=O)CCCC=CC[C@H]2C=C(Cl)C(=O)C2=CC[C@H](CCCCC(F)(F)F)OC(=O)CCCC=CC[C@H]2C=C(Cl)C(=O)C2=CC[C@H](CCCCC(F)(F)F)O1`, for which the growth is 30.5% [6.25 µM] (inactive).
On to `[B-][N+](CC)(CC)c1ccccc1`, for which the growth is 95.9% (inactive).
As to `Cc1cccc2c1NC(=O)[C@@]21[C@H](C(=O)c2ccccc2)[C@]2(C(=O)Nc3ccccc32)[C@H]2CCCN21`, the growth was -4.76% [100 µM] (active).
With `CCC1C(=O)COC1=O` (stereo not given), the growth was 94.8% (inactive).
Regarding `COC(=O)[C@]12CC[C@@H](C(=O)/C=C/c3cccnc3)[C@@H]1[C@H]1CC[C@@H]3[C@@]4(C)C/C(=C/c5cccnc5)C(=O)C(C)(C)[C@@H]4CC[C@@]3(C)[C@]1(C)CC2`, the growth is -54.2% (active).
In the case of `O=C1c2ccccc2NC(c2cn(-c3ccccc3)nc2-c2cccs2)N1Cc1ccccc1` (stereo not given), the growth was 72% (inactive).
With `Cn1cc(-c2nc(-c3cn(C)c4ncccc34)cs2)c2cc(F)ccc21` the figure was 20% (inactive); with `Cn1c(=O)c2c(ncn2CCC(=O)Nc2ccc(F)cc2)n(C)c1=O`, 100% (inactive).
As to `Cc1cc(C)nc(NC(N)=NCCc2ccccc2)n1`, the growth is 17.3% (inactive).
The same measure for `Fc1ccc2[nH]cc(-c3nc(-c4c[nH]c5ncccc45)cs3)c2c1`: 30.3% (inactive); for `C=C(C)[C@@H]1CC[C@]2(C(=O)O)CC[C@]3(C)[C@H](CC[C@@H]4[C@@]5(C)C/C(=C/c6ccc(OC)cc6)C(=O)C(C)(C)[C@@H]5CC[C@]43C)[C@@H]12`: 5.66% (active).
`COc1cc(-c2cc3cc(O)ccc3oc2=O)cc(OC)c1OC`: the growth is 87.2% (inactive).
The same measure for `COc1cccc(-c2nn(-c3ccccc3)cc2-c2ccnc(NCCCNS(=O)(=O)c3cccc(F)c3)c2)c1`: 16% (inactive); for `Cc1ccc2c(c1)c1nc3cc(C)c(C)cc3nc1n2CCN(C)C`: -6.81% (active); for `Nc1nc(Br)nc2c1ncn2C1CC(O)C(CO)O1` (stereo not given): 28.4% (inactive).
Turning to `C#Cc1cccc(NC(=O)C2CCCN(C(=O)CCl)C2)c1` (stereo not given), the growth is 59.1% [8.25 µM] (inactive).
With `COC(=O)[C@]12CC[C@@H](C)[C@H](C)[C@@H]1C1=CC[C@@H]3[C@@]4(C)C=C(O)C(=O)C(C)=C4CC[C@@]3(C)[C@]1(C)CC2`, the growth is 17.2% (inactive).
As for `CCC(c1ccc(OC)cc1)C(CC)c1ccc(O)c(CN2CCCCC2)c1` (stereo not given), the growth is 63% (inactive).
For the molecule `COc1ccc2nc(-c3c(-c4ccccc4)nc4ncccn34)[nH]c2c1`, the growth was 96.6% (inactive).
Regarding `COc1ccc(C(=O)c2cc(OC)c(OC)c(OC)c2)cc1/C=C/C(=O)c1cc(OC)c(OC)c(OC)c1`, the growth is 75.2% (inactive).
`CC(=O)OC(C)COc1ccc(-c2ccccc2)cc1` (stereo not given): the growth is 103% (inactive).
Take `COC(=O)[C@]12CC[C@@H](C)[C@H](C)[C@@H]1C1=CC(=O)[C@@H]3[C@@]4(C)C[C@@H](OC(C)=O)[C@H](OC(C)=O)[C@@](C)(COC(C)=O)[C@@H]4C(=O)C[C@@]3(C)[C@]1(C)CC2`: the growth was 42.5% (inactive).
As to `COc1cc2c(cc1-c1c(C)noc1C)ncc1nc(C3CC3)n([C@H](C)COC(F)F)c12`, the growth is 21.7% (inactive).
Take `Cc1ccccc1-c1nc(C(Cl)Cl)nc2cc(-c3ccccc3)nn12`: the growth is 64% (inactive).
On to `CC(C)(C)c1ccc(OP(=S)(N/N=C/c2ccccc2O)Oc2ccc(C(C)(C)C)cc2)cc1`, for which the growth is 53.8% (inactive).
Take `N#CC1C(=N)Cc2ccccc2-c2ccccc21` (stereo not given): the growth was 31.4% (inactive).
As to `C=C(C)[C@@H]1CC[C@]2(C(=O)O)CC[C@]3(C)[C@H](CC[C@@H]4[C@@]5(C)C/C(=C/c6cccc(I)c6)C(=O)C(C)(C)[C@@H]5CC[C@]43C)[C@@H]12`, the growth is 19.6% (inactive).
In the case of `CC(=O)O[C@H]1CC[C@@]2(C)[C@@H](CC[C@@H]3[C@@H]2CC(=O)[C@@]2(C)[C@H]3C[C@@H](C3CCCC3=O)[C@@H]2C(C)=O)C1` (stereo not given in full), the growth is 98.2% (inactive).
Turning to `COc1cc2c(cc1OC)C(=O)/C(=C/c1cc(-c3ccc4c(c3)OCO4)n[nH]1)C2`, the growth was 0.343% (active).
Regarding `C=C(C)[C@@H]1CC[C@]2(C)CC[C@]3(C)[C@H](CC[C@@H]4[C@@]5(C)CCCNC(C)(C)[C@@H]5CC[C@]43C)[C@@H]12`, the growth is 33.3% (inactive).
For `CC(=O)O[C@@H]1CCN2C(=O)N(C)c3ccccc3[C@@H]2C1`, the growth was 94.6% (inactive).
`COc1ccc2c(c1)c(-c1nc(-c3c[nH]c4ncccc34)cs1)cn2CCNC(=O)OC(C)(C)C`: the growth was 37.3% (inactive).
Consider `CC(=O)c1c(C)[nH]c(-c2nc3ccc(N4CCN(C)CC4)cc3[nH]2)c1-c1ccc2c(c1)OCCO2`, for which the growth is 10.5% (inactive).
The same measure for `C[C@H]1[C@@H]2[C@H]3CC[C@@H]4[C@@]5(C)Cc6c([nH]c7ccccc67)C(C)(C)[C@@H]5CC[C@@]4(C)[C@]3(C)CC[C@]23CO[C@]1(C)[C@@H](C(=O)/C=C/c1ccccn1)C3`: 69.2% (inactive); for `N#C/C(=C\c1ccc(-c2ccc(Br)cc2)o1)c1nc(-c2ccco2)cs1`: 15.4% (inactive).
On to `O=C(N/N=C\c1ccccc1O)C1CC1`, for which the growth was 102% (inactive).
As for `Nc1nc(N)c2nc3c(nc2n1)CCCCCCCCCC3`, the growth was 46.2% (inactive).
Consider `Cc1csc(Nc2nc(-c3cccc(Br)c3)nc(C(Cl)(Cl)Cl)n2)n1`, for which the growth was 28.9% (inactive).
The same measure for `CCN1CCN(C(=O)[C@@]2(C)CC[C@]3(C)CC[C@]4(C)C(=CC(=O)[C@@H]5[C@@]6(C)CC[C@H](OC7C[C@@H](O)[C@@H](O)C(C)O7)C(C)(C)[C@@H]6CC[C@]54C)[C@@H]3C2)CC1` (stereo not given in full): 24.5% (inactive); for `COc1cccc(-c2nn(-c3ccccc3)cc2-c2ccnc(NCCCNS(=O)(=O)c3ccc(Br)cc3)c2)c1`: 29.6% (inactive).
